Test results reported in publication PMC5540273 (PLoS ONE, 2017).

How the values were obtained:
Conditions in all cases: concentration: 1 μM, replicates: in singlicate; n = 1
FYN = system: FYN
GAK = system: GAK
GCN2(Kin.Dom.2,S808G) = system: T1, GCN2(Kin.Dom.2,S808G)
T1 construct: gene EIF2AK4

GRK1 = system: GRK1
GRK2 = system: T2, GRK2
T2 construct: gene ADRBK1

GRK3 = system: T3, GRK3
T3 construct: gene ADRBK2

GRK4 = system: GRK4
GRK7 = system: GRK7
GSK3A = system: GSK3A
GSK3B = system: GSK3B
HASPIN = system: T4, HASPIN
T4 construct: gene GSG2

HCK = system: HCK
HIPK1 = system: HIPK1
HIPK2 = system: HIPK2
HIPK3 = system: HIPK3
HIPK4 = system: HIPK4
HPK1 = system: HPK1
HUNK = system: HUNK
ICK = system: ICK
IGF1R = system: IGF1R
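Further: KINOMEscan kinase panel screen.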

Compound | %Inh (FYN) [%] | %Inh (GAK) [%] | %Inh (GCN2(Kin.Dom.2,S808G)) [%] | %Inh (GRK1) [%] | %Inh (GRK2) [%] | %Inh (GRK3) [%] | %Inh (GRK4) [%] | %Inh (GRK7) [%] | %Inh (GSK3A) [%] | %Inh (GSK3B) [%] | %Inh (HASPIN) [%] | %Inh (HCK) [%] | %Inh (HIPK1) [%] | %Inh (HIPK2) [%] | %Inh (HIPK3) [%] | %Inh (HIPK4) [%] | %Inh (HPK1) [%] | %Inh (HUNK) [%] | %Inh (ICK) [%] | %Inh (IGF1R) [%]
O=C(O)C(F)(F)F.O=c1[nH]ccc2nc(N[C@@H]3CCNC3)nc(Nc3ccc4c(c3)S(=O)(=O)CC4)c12 [GSK2181306] | 43 | 76 | 97.3 | 95.2 | 49 | 60 | 88 | 65 | 97.8 | 92.1 | 90 | 59 | 75 | 84 | 93.3 | 56 | 96.7 | 0 | 68 | 19
CCNC(=O)/C=C/c1n[nH]c2cc(Sc3ccccc3C(=O)NC)ccc12 | 0 | 13 | 6 | 14 | 25 | 20 | 0 | 0 | 18 | 29 | 14 | 7 | 23 | 2 | 22 | 0 | 8 | 0 | 0 | 10
COc1ccc(NC(=O)c2ccoc2)cc1-c1ccc(C(=O)NCC2CC2)cc1 [GW810437] | 0 | 0 | 0 | 24 | 0 | 0 | 0 | 0 | 0 | 26 | 23 | 26 | 5 | 18 | 7 | 6 | 0 | 31 | 13 | 0
Cc1ccc(C)c(NC(=O)Nc2ccc(C)c(-c3ccc(C(=O)Nc4ccncc4)cc3)c2)c1 [GSK1398473] | 25 | 0 | 0 | 0 | 0 | 9 | 0 | 0 | 0 | 12 | 0 | 92.4 | 0 | 0 | 12 | 0 | 36 | 0 | 8 | 0
CN(C)CCNS(=O)(=O)c1ccc(-c2ccnc3[nH]ccc23)cc1 [GSK977620] | 18 | 1 | 14 | 71 | 0 | 72 | 0 | 86 | 0 | 11 | 84 | 0 | 82 | 82 | 90.5 | 43 | 42 | 0 | 5 | 2
Cc1ccc(-c2ccc3occ(-c4ccc(S(C)=O)cc4)c3c2)nn1 (stereo not drawn) | 0 | 0 | 1 | 12 | 0 | 0 | 7 | 0 | 3 | 0 | 42 | 0 | 42 | 2 | 0 | 0 | 0 | 0 | 0 | 0
Cc1ccc(Nc2ccnc(Nc3ccc(C)c(F)c3)n2)cc1O.Cl [GW582868] | 79 | 53 | 36 | 100 | 0 | 70 | 0 | 0 | 14 | 7 | 10 | 29 | 0 | 0 | 0 | 4 | 30 | 0 | 2 | 0
Fc1cc(Cl)ccc1Nc1ccnc2cc(-c3ccc(CN4CCSCC4)o3)ccc12 [GW560106] | 90.5 | 84 | 0 | 0 | 0 | 32 | 3 | 0 | 22 | 0 | 28 | 95.3 | 3 | 0 | 0 | 0 | 20 | 71 | 0 | 25
NCCC(NC(=O)c1cc(Br)c(-c2ccnc3[nH]ccc23)s1)c1ccccc1.O=C(O)C(F)(F)F.O=C(O)C(F)(F)F (stereo not drawn) [GSK1307810] | 0 | 83 | 0 | 100 | 82 | 96.4 | 72 | 89 | 0 | 20 | 97.6 | 0 | 53 | 9 | 67 | 93.3 | 69 | 0 | 0 | 0
